# In all, about 4,800 compounds went through this assay and about 420 (8.8%) showed an effect of 50% or more. This excerpt belongs to a sample that is enriched for strong results.
# Test system: Plasmodium falciparum
# Assay: Confirmatory screen in NF54 nanoGlo assay, in single point, at 2uM, 72h
# Format: functional, Erythrocyte
# Settings: timepoint 72 hour
row,Compound,% Inhibition
1,CC(=O)Nc1ccc(C)cc1S(=O)(=O)N1CC=C(c2c(C)n(Cc3ccccc3C)c3ccccc23)CC1,91%
2,CCOC[C@@H](O)CN(Cc1c(C)nn(-c2ccccc2)c1Oc1cccc(C)c1)C1CC1,10%
3,Cc1nnc2sc(Nc3ccccc3)nn12,-2%
4,CNC(=O)c1cc(Br)cnc1NC,3%
5,Cc1ccc(CNC2CCN(C)CC2)c(OCc2ccco2)c1,-3%
6,COc1ccc(C(=O)Nc2ccc3c(c2)C(=O)Nc2cccnc2O3)cc1OC,46%
7,COc1cccc2nc(C[C@H]3CN(CC(C)C)CC[C@H]3CC(=O)O)[nH]c12,-9%
8,Cn1cccc1CNCc1ccncc1,0%
9,CCc1cc(C(=O)N2CCCCCC2)c2c(C3CC3)nn(-c3ccc(F)cc3)c2n1,0%
10,CCC(CC)c1ccc([C@H]2N(C(=O)c3ccc(C)cc3)CCN2S(=O)(=O)c2ccccc2)cc1,-2%
11,Cc1ccc(NC(=O)NC(=O)Cn2ccc(=O)c3sccc32)cc1C,0%
12,Cc1ccc(NC(=O)c2c(C)nc3sc(C(=O)NCc4ccccc4)c(N)c3c2-c2cccs2)c(C)c1,2%
13,O=C(O)COc1ccccc1[C@H]1CC(O)=Nc2cccc3c2c1cn3Cc1cccc(F)c1,1%
14,NC[C@H]1CN(CCc2cccc(Cl)c2)C(=O)O1,-8%
15,COc1nc(-c2cccc(C(=O)NCC3CCOCC3)c2)ncc1F,66%
16,CCC[N+]1(CC#C[C@@](O)(c2ccccc2)C(C)(CC)CC)CCCCC1,48%
17,CC(C)N(C)CCOC(=O)c1ccccc1Cl,-1%
18,Cc1nc(-c2ccc(N3CCC(NCCCn4ccnc4)CC3)cc2)cs1,12%
19,Cc1cccc(C)c1NC(=O)C1CCN(S(=O)(=O)c2c(C)nn(-c3ccccc3)c2C)CC1,-6%
20,CCOC(=O)Oc1c(OC)cc(C(=O)Nc2ccc3c(c2)sc(=O)n3C)cc1OC,6%
21,CN1CCCN(c2ccnc3ccsc23)CC1,2%
22,Cc1noc2nc(C3CC3)cc(C(=O)N3CCC[C@H](C)CC3)c12,-11%
23,CCn1nc(C(=O)N(C2CCCCC2)C2CC2)c2ccccc2c1=O,-10%
24,COc1ccc2nc(O)c(C(=O)Nc3ccc4c(c3F)CCNC4)cc2c1,99%
25,Cc1nnc(-c2ccc3ccn(CC(=O)Nc4ccc(F)c(Cl)c4)c3c2)o1,78%

row,Compound,% Inhibition
1,CCc1nn(C)cc1CN(Cc1cccc(O)c1)C1CCC(O)CC1 (centres undefined),-3%
2,COc1ccc(F)cc1S(=O)(=O)N1CCc2noc(N)c2C1,68%
3,CN1CCN(C2(CNc3ccnc4ccccc34)CCCC2)CC1,91%
4,O=c1cc2n(c(=O)[nH]1)CC(c1ccccc1)=NN2,4%
5,CC(CC1OCC(C[N+]2(Cc3ccccc3)CCCCC2)O1)CC(C)(C)C (centres undefined),57%
6,CCn1nccc1CN(C)C(=O)c1cc(C)c(C)s1,5%
7,O[C@@]1(CN2CCC(COc3ccc4c(c3)CCC4)CC2)CCCNC1,52%
8,Cn1nc(N)c2cc(C(F)(F)F)ccc21,-2%
9,Cc1ccc(S(=O)(=O)NCC2(CNS(=O)(=O)c3ccc(C)cc3)CN(S(=O)(=O)c3ccc(C)cc3)C2)cc1,7%
10,O=C(Nc1ccccc1)c1ccc(Nc2ncc(-c3cccc(F)c3)cn2)cc1,-3%
11,CC(=O)N[C@H]1[C@H](c2ccccc2)N(CCCc2ccccc2)CC[C@@]1(C)O,1%
12,Cc1cc(C(=O)NC(C2CC2)C2CC2)c(C)o1,-2%
13,CCn1ccnc1C(=O)Nc1ccc(OC)nc1,-6%
14,O=C(NCc1ccccc1OC1CCC1)N(CCO)C1CC1,-2%
15,O=S(=O)(c1ccc(Br)cc1)N1CCOC12CCCCC2,-7%
16,O=C(Cn1c(=O)n(-c2cc(F)cc(F)c2)c(=O)c2sccc21)NCc1ccc2c(c1)OCO2,-9%
17,CCOc1ccccc1NC(=O)Cc1c(C)nc2nc(-c3cccnc3)nn2c1C,0%
18,O=c1c2ccccc2nnn1-c1ncc(C(F)(F)F)cc1Cl,-9%
19,CCN1c2cc(C(=O)NCc3ccncc3)ccc2C(=O)N2CCCC[C@H]21,-2%
20,COc1cccc(-c2nc3n(c2C(=O)Nc2cccc(Cl)c2)CCS3(=O)=O)c1,-3%
21,Cc1cc(NS(=O)(=O)c2cccs2)n(-c2ccncc2)n1,2%
22,CNc1nc(Nc2ccc3c(c2)OCCO3)nc2ccccc12,95%
23,COc1ccc(-n2nc(C)c(Cc3ccc(Cl)cc3)c2O)cc1,0%
24,COc1cncc(C(=O)N2CCCc3cc(S(C)(=O)=O)ccc32)n1,9%
25,C[C@@H](CC(=O)Nc1cncnc1-n1cccn1)c1ccccc1,-3%

row,Compound,% Inhibition
1,C[C@H](N)c1ccc(Nc2ncc3cc(-c4ccncc4)ccc3n2)cc1,93%
2,O=C(Nc1ccccc1)c1ccc2c(c1)C(=O)N(CCc1ccccc1)C2=O,-9%
3,Cc1cc([C@H](Nc2ccccn2)c2ccccc2)c(NC(=O)c2ccccc2)s1,4%
4,Cc1cc(N)nc(Nc2ccc(Nc3ccccc3)cc2)n1,87%
5,CN(CC(=O)Nc1ncccn1)S(=O)(=O)c1ccc2c(c1)OCCCO2,-7%
6,Cc1ccc(S(=O)(=O)N2CC[C@H](CC(=O)NCc3ccccc3)C2)c(C)c1,-17%
7,CC(=O)c1cccc(NC(=O)c2nonc2C)c1,-11%
8,O=C(c1ccccc1F)N(Cc1nccn1Cc1ccccc1F)CC1CC1,20%
9,CCCC[C@H](CC)C(=O)Nc1ccccc1C,7%
10,CCC[C@]1(C)NC(=O)N(c2csc(-c3ccccc3)n2)C1=O,-3%
11,O=c1[nH]c2nc(N3CCC(N4CCCCC4)CC3)ncc2c(=O)n1-c1ccc2c(c1)OCO2,-9%
12,Cc1cc(C)cc(Nc2nc(C)cc(=O)n2CC(=O)Nc2ccc(C)cc2Br)c1,-8%
13,CNCCCNC(=O)c1ccc(Br)cc1C,5%
14,N#Cc1c(-c2ccccc2)cc(-c2ccccc2)nc1S(=O)(=O)Cc1ccccc1,35%
15,Cc1nsc2ncc(C(=O)N3CCC(C)CC3)c(N3CCC(C(=O)Nc4cc(F)ccc4F)CC3)c12,60%
16,CS(=O)(=O)Nc1nc2ccc(NC(=O)c3cc(-c4ccccc4)nc4ccccc34)cc2s1,0%
17,CCOC(=O)c1cc(NC(=O)C(C)(C)NC(=O)OC(C)(C)C)c(F)cc1C,-2%
18,COc1cc(C(=O)N2CCN(c3ccccc3)CC2)cc2occc12,-2%
19,COc1cccc(C(=O)Nc2noc(-c3cccc(OC)c3)c2-c2ccc(Cl)cc2)c1,-11%
20,COc1c(Cl)cc(Cl)cc1CNC(C)C,4%
21,COc1ccnc(CN2CC[C@](C)(O)[C@H](O)C2)c1,-2%
22,O=S(=O)(c1ccccc1Br)N1CC[C@H]1c1ccccc1,-6%
23,COc1ccc2c(c1)CN(c1nnc(C3CC3)o1)CC2,7%
24,COCCNC(=O)c1ccc(-n2nc(-c3nnc(C)o3)c(C)c2-c2ccc(OC)cc2)cc1,46%
25,Cc1ccc(C(=O)Nc2noc(-c3ccc(C)cc3)c2-c2ccccc2Cl)cc1,-11%

row,Compound,% Inhibition
1,CN(C(=O)NC1CCCC1)c1nc2c(s1)CN(Cc1ccccc1)C2=O,-12%
2,Cc1ncccc1C(=O)NCCc1csc(-c2ccccc2)n1,-11%
3,Cc1ncoc1C(=O)N1CC(F)(F)C[C@H]1Cn1cc(C(=O)N2CCOCC2)nn1,-1%
4,Cc1noc(C(C)(C)NC(=O)Nc2c[nH]nc2-c2nccs2)n1,-7%
5,O=C(Nc1ccncc1)c1nc(N2CCCC2)ncc1Br,-5%
6,Cc1noc(C)c1CN1CCCN(C(=O)c2n[nH]c3ccccc23)CC1,0%
7,O=C(CCc1nc(CN2CCN(S(=O)(=O)c3ccc(F)cc3)CC2)no1)N1CCCC1,-4%
8,COc1ccc(CCc2nc(NC(=O)c3[nH]nc4c3CCC4)n[nH]2)cc1,-1%
9,CCS(=O)(=O)C1CN(C(=O)c2ccnn2C2CCCC2)C1,-7%
10,COc1cccc(CNCc2ccc3c(c2)OCO3)c1OCc1ccc(Cl)cc1Cl,-3%
11,Cc1nc(Nc2ccc(F)cc2)nc2c1ncn2-c1ccc(F)cc1,-18%
12,CC(C)(NCc1ccccc1Cl)C(=O)O,4%
13,Cc1ccc(S(=O)(=O)c2c(C)cc(-c3ccccc3)nc2N2CCOCC2)cc1,0%
14,Cc1cc(C)nc([C@@H](C#N)C(=O)c2ccnc(OCC(F)F)c2)n1,-7%
15,O=C(NC1CCCCC1)c1cc2c(Cl)ccc3c2n1CCO3,-10%
16,O=C(Nc1cnc(-n2ccnc2)nc1)C(c1ccccc1)c1ccccc1,36%
17,COc1ccnc(NCc2ccc(N3CCOCC3)cc2)n1,-3%
18,Cc1nn(C)c(Cl)c1CNCc1ccc(N2CCCCC2)nc1,-10%
19,O=C(CNC1=NC(=O)C(c2ccccc2)(c2ccccc2)N1)NCc1ccc(F)cc1,-1%
20,O=C(O)c1cc2c(cc1C(=O)Nc1ccc(Cl)cc1)=[O+]c1ccccc1-c1ccccc1[O+]=2,-17%
21,CC1(C)Oc2ccc(S(=O)(=O)NC3CCCCC3)cc2NC1=O,-8%
22,Cc1nn(CCc2nnc(-c3ccc4c(c3)OCO4)o2)c(C)c1Cl,-3%
23,Cc1cccc(CN2CCC[C@H](C(=O)c3ccc4c5c(cccc35)CC4)C2)n1,63%
24,O=C(Cn1ccnc1)N1CCCCCC1CC(O)c1ccccc1 (centres undefined),0%
